This assay is described as follows: viability loss with induced miR-34 in A549 – imaging, A549 dox-inducible miR-34, nuclei and caspase counts, primary screen (AID 1347080). Note: test concentration not given here. The note with it: A549 miR-34 inducible, Hoechst nuclei count, 48 h.
[1] abbreviates: stronger effect = lower value, cell number ratio, induced over uninduced.
Where [2] appears, read: measured here: relative caspase fold change +Dox/-Dox.
Where [3] appears, read: measured here: total cells with miR-34 induction, stronger effect = lower value.
The mark [4] stands for this setting: measured here: total cells without miR-34 induction.

Experimental findings from PubChem BioAssay are described below.

Calls of active or inactive are those of the source.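 Rule for the calls: active = compounds whose cell count with miR-34 switched on is under 0.7 times the count with it off; inactive = the rest.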

On to `CCCCCCCCCCCCCCCCC/C=C/C(=O)O`, for which the fold change reads like this: under setting [1], 0.976 (inactive); under setting [2], 0.547. Besides, the cell count is 5370 under setting [3] and 5500 under setting [4].
On to `OC1C[C@@H]2[C@@H](CC[C@@H](O)CCc3ccccc3)[C@H](O)C[C@@H]2O1` (stereo partly specified), for which the fold change under setting [1] is 1.04 (inactive) and the fold change under setting [2] is 0.862. Moreover, the cell count under setting [3] amounted to 6130 and the cell count under setting [4] came to 5890.
Turning to `CCCCCCCCCCCCCCCC(=O)N[C@H](C)CO`, the fold change by setting is: under setting [1], 0.916 (inactive); under setting [2], 0.934. Further, the cell count is 5780 under setting [3] and 6310 under setting [4].
Consider `Cc1nc(COP(=O)(O)O)cc(CN(CCN(CC(=O)O)Cc2cc(COP(=O)(O)O)nc(C)c2O)CC(=O)O)c1O.[Mn]`, for which the fold change under setting [1] was 1.02 (inactive) and the fold change under setting [2] turned out to be 0.746. Further, the cell count runs as follows: under setting [3], 9240; under setting [4], 9050.
